# Results as given in PMC7819943, “Rice protein-binding microarrays: a tool to detect cis-acting elements near promoter regions in rice”.
# Whole data set: some 68,000 sequences, median “fluorescence intensity (a.u.)” near 9,100, cut for the highest 2% near 16,000. This excerpt belongs to a sample that is enriched for the highest values.
# Biological target: OsWRKY34 (Oryza sativa, UniProt Q0JBA9 1-250)
# Test: protein-binding microarray (RPBM); PBS, 2% BSA, 51.3 ng/ul salmon testes DNA, 50 uM zinc acetate, 200 nM TF, 25 C, 1 h; high values mean tight binding
# Settings: protein: recombinant; tags: N-terminal polyhistidine and DsRed monomer fusion (pET32a); label: CyDye5-dUTP incorporated in the synthesized complementary strand; 3' TTTTT single-stranded linker to array surface; dsDNA, one strand shown
# How it was run: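 Per-feature fluorescence intensity (arbitrary units), read on an Axon 4000B scanner, is the binding signal. Transcription factors carrying an N-terminal polyhistidine tag and DsRed fusion were expressed in E. coli BL21-CodonPlus and purified on Ni–NTA. A custom Agilent array, made double-stranded by primer extension with Cy5-dUTP and blocked with 2% BSA, was incubated with 200 nM protein in PBS, 2% BSA, salmon testes DNA and 50 µM zinc acetate at 25 °C for 1 h and then washed.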
# Sequence of OsWRKY34 (Q0JBA9 entry or part of it): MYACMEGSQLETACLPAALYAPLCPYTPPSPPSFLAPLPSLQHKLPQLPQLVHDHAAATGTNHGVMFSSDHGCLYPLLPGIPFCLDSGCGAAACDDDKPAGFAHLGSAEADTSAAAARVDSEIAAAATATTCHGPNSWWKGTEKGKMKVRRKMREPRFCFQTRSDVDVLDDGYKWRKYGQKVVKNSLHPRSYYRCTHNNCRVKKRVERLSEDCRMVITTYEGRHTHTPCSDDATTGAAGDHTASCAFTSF
row,Sequence,binding signal
1,AAATACTCCCTCCGTATTTTAATGTATGACACCGTTGACTCGGAGTCACCTAGTGCAG,10300 fluorescence intensity (a.u.)
2,CCCTCGTCTTCTTCTCCACGCGACGCCGGTCAAAGTTTGACGGAGTCACCTAGTGCAG,10700 fluorescence intensity (a.u.)
3,GAGGATTGATTTGTTTTTTTTTTTTGGGGTTTTCTCTTCTCGGAGTCACCTAGTGCAG,16300 fluorescence intensity (a.u.)
4,GAAAGTGGGAGAGAGAATAGGTTGGGGTGGTTGGTTTGGGCGGAGTCACCTAGTGCAG,14700 fluorescence intensity (a.u.)
5,AAGAAATCTTCCCTGTCCTACCTTTTCTTCTCACTGTATGCGGAGTCACCTAGTGCAG,8860 fluorescence intensity (a.u.)
6,TTTTGCTACTCCTTCGTTCTCAGTATCCAAATTTAAATTTCGGAGTCACCTAGTGCAG,9900 fluorescence intensity (a.u.)
7,GACCTAGCTCTGCCCTTTCTTTCTGAAATAAATAATGCATCGGAGTCACCTAGTGCAG,8960 fluorescence intensity (a.u.)
8,GAAATACTCCAATGGGTTAACTTAGGGTCGGGAAGGGGAGCGGAGTCACCTAGTGCAG,10100 fluorescence intensity (a.u.)
9,CGGGAGGAGGGAGGTTGTTTCGTCTGGGGTTTGATTGGGACGGAGTCACCTAGTGCAG,18200 fluorescence intensity (a.u.)
10,AATATATGACGCCGTTAACTTTTCGAACAACATTTGACTACGGAGTCACCTAGTGCAG,9760 fluorescence intensity (a.u.)
11,ATGGCTCGGTGGTGCACTATTTTTTTTTTAACTTAATTTGCGGAGTCACCTAGTGCAG,12100 fluorescence intensity (a.u.)
12,CTGCGGGGAGGTGTAGGAGGAGGAGGGCGGAGGAGGTGGTCGGAGTCACCTAGTGCAG,8780 fluorescence intensity (a.u.)
13,CGAGGTCGTTTGGTTTTCTTTTCCTTTTTGGTTGTGTGTTCGGAGTCACCTAGTGCAG,9070 fluorescence intensity (a.u.)
14,TTTAATGTATCACACCGTTAATTTTTTTTCAACGTTTGACCGGAGTCACCTAGTGCAG,8900 fluorescence intensity (a.u.)
15,GTGTATGTATATATGAGTATGTGTGTTTATATTGTATTTTCGGAGTCACCTAGTGCAG,8460 fluorescence intensity (a.u.)
16,GTATGGTTGGTTGGTTGGTTTGTTGGGTTTCTCCCCGGCCCGGAGTCACCTAGTGCAG,33300 fluorescence intensity (a.u.)
17,GTTGTATAGGTTGGTTTTTTATGTATGACGCCGTTGACTTCGGAGTCACCTAGTGCAG,17100 fluorescence intensity (a.u.)
18,AGGAGTGTCTGGTTGGTTTCCGGGGTGTGTTGGGTGACTCCGGAGTCACCTAGTGCAG,29500 fluorescence intensity (a.u.)
19,CACCATCCATGCATATGCATCTTGTAGTTATTGCTTGCTCCGGAGTCACCTAGTGCAG,9580 fluorescence intensity (a.u.)
20,TTGACATCCTACGTTTGTGTTCCTCGTCACTCCACTATCGCGGAGTCACCTAGTGCAG,8040 fluorescence intensity (a.u.)
21,GACCTGTCTACCGCCGCCCTAGTGACTAATGTTGACCACACGGAGTCACCTAGTGCAG,12000 fluorescence intensity (a.u.)
22,TATACGACGCCGTTGACTTTTTAAGATACGTTAGACCATTCGGAGTCACCTAGTGCAG,20300 fluorescence intensity (a.u.)
23,TTAAAACTGAAATTATCGTATGTGCCTTGTCGCCGTGATTCGGAGTCACCTAGTGCAG,8090 fluorescence intensity (a.u.)
24,TAAAAAAGTCAACGGCGTTAAACATTTTGGGATGGAGGGACGGAGTCACCTAGTGCAG,11200 fluorescence intensity (a.u.)
25,AGTGTTGACCAGCTTTGACCACCTTACCCAACTCCTTGTGCGGAGTCACCTAGTGCAG,17200 fluorescence intensity (a.u.)
26,AAGATAGATGCCACTAATTTTTACACTGTATTTTGTAACTCGGAGTCACCTAGTGCAG,8290 fluorescence intensity (a.u.)
27,GATCACATGGGCCACACTTTTTTTTAATTATTTTTTGTGTCGGAGTCACCTAGTGCAG,8040 fluorescence intensity (a.u.)
28,CGGAGAGGGAGGGGAGCTAGGGTTTTTCGGGGCGGGGATGCGGAGTCACCTAGTGCAG,27600 fluorescence intensity (a.u.)

row,Sequence,binding signal
1,AGGAGGCGGGGCGGGGCGGCGGCGGCGGCGGCGGCGCCCGCGGAGTCACCTAGTGCAG,11500 fluorescence intensity (a.u.)
2,CTCCTGACTCCTCCTCGGTTCCTCTTCCTCTCGAGCCCTTCGGAGTCACCTAGTGCAG,9950 fluorescence intensity (a.u.)
3,AGCAGTTGTATTGTTGTGAAATTTAATTTGCTCTTTGACCCGGAGTCACCTAGTGCAG,8200 fluorescence intensity (a.u.)
4,ACACCGGCCGCCGAGCTCGCCTCCTCTCTTGTCGCCCACACGGAGTCACCTAGTGCAG,10100 fluorescence intensity (a.u.)
5,AGGACACCTTAGCATTCAGCCATCTTATTTCTCTGTATTACGGAGTCACCTAGTGCAG,9420 fluorescence intensity (a.u.)
6,TGAGACAAAGCACATTCTACCCAAGGCCAGTTGCACCAACCGGAGTCACCTAGTGCAG,8080 fluorescence intensity (a.u.)
7,CAATTATTACAGGCGGCCAGCGCCTCATGGCTTTTACCTTCGGAGTCACCTAGTGCAG,8660 fluorescence intensity (a.u.)
8,CCTCATCCCGTCCAGCGTTCACCCGACGTCGCCCGTCGCACGGAGTCACCTAGTGCAG,10500 fluorescence intensity (a.u.)
9,CTCCGTTTTTTAATAGATGACGCCGTTGACTTTTTCTCACCGGAGTCACCTAGTGCAG,27800 fluorescence intensity (a.u.)
10,AGTTACCGTTCTAGTCAGGGGCGGATCCAGCGTGGGGCGGCGGAGTCACCTAGTGCAG,12600 fluorescence intensity (a.u.)
11,CGGTGGTGGTGGTGGTGCCTTGGCTAGTTTGGCCGGCGCGCGGAGTCACCTAGTGCAG,14300 fluorescence intensity (a.u.)
12,GGCTGGGTGTTACAACTTTGTCCAAAACATCAATAATTATCGGAGTCACCTAGTGCAG,8610 fluorescence intensity (a.u.)
13,CTTGATTACCCCGTAGTCAGGTTTGTATGACTAAGCAACCCGGAGTCACCTAGTGCAG,8980 fluorescence intensity (a.u.)
14,GGGATGGATGTGCTGGGTTGGTGGCTGGTTGGCTGGCCGGCGGAGTCACCTAGTGCAG,11000 fluorescence intensity (a.u.)
15,ATTTTATCCAACGTTTGACCATTCGTCTTATATAAAATATCGGAGTCACCTAGTGCAG,9960 fluorescence intensity (a.u.)
16,GTTAACTTTTGGTAGTTGCAGGGGTTCTATAGGTGGGCAGCGGAGTCACCTAGTGCAG,8640 fluorescence intensity (a.u.)
17,TTCACTTTCACCTCGCCGTCTTGGTTGTCTTGCCGTCTTTCGGAGTCACCTAGTGCAG,20200 fluorescence intensity (a.u.)
18,TCGTTTGGTTGGCGGGAGTTTTAAGAGGGATTAGGAGTTTCGGAGTCACCTAGTGCAG,9020 fluorescence intensity (a.u.)
19,TTTCTTTTGCATTTTCCCTGTTCCATATCGTTTTTTTCTCCGGAGTCACCTAGTGCAG,8560 fluorescence intensity (a.u.)
20,GACTTTTTAGCACATGTTTGACCGTTCGTCTTATTCAAAACGGAGTCACCTAGTGCAG,10800 fluorescence intensity (a.u.)
21,GACACTGCCACCTCACTCTCCACTCCACTATATATACCCTCGGAGTCACCTAGTGCAG,12100 fluorescence intensity (a.u.)
22,CTACTATACGTCGATGGGGAGGGAGGGAGGGTGGCTGTAGCGGAGTCACCTAGTGCAG,26400 fluorescence intensity (a.u.)
23,ACTTCTTCTACGTGATTTCCTGATTCGCCTCATCCGCTTCCGGAGTCACCTAGTGCAG,9060 fluorescence intensity (a.u.)
24,CACCCTCTCCCGTGTTCCACCCCGCCCGCGAATCATATCCCGGAGTCACCTAGTGCAG,9340 fluorescence intensity (a.u.)
25,CCATTAGTAAGTTCTCTCGTGGCCCAATACTCTCTTGATGCGGAGTCACCTAGTGCAG,8840 fluorescence intensity (a.u.)
26,TTGGTTTTGGTTTGGGTGGTTGATGTGTGGGTGGTGGTGGCGGAGTCACCTAGTGCAG,19000 fluorescence intensity (a.u.)
27,ATCTGGGTTCTTTTTTTTTCTTTTTTTGCCGGGTTTTTTTCGGAGTCACCTAGTGCAG,14800 fluorescence intensity (a.u.)
